Assay results taken from PubChem BioAssay (NCI).
The panel holds about 83,000 compounds, 20% with a hit somewhere; the sample as a whole holds those more often.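 Step 1: grow cells in 96-well plates. Step 2: add test compound at a single concentration. Step 3: incubate 48 h. Step 4: record percent growth.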 Activity calls are given as the source filed them. Rule for the calls: active = growth percent below 10; inactive = the rest.

Each compound was assayed on SK-MEL-2 melanoma (assay: NCI-60 one-dose screen, 48 h (100 = growth as untreated, 0 = no growth, -100 = all killed)). Conditions: 10 µM unless noted.
`COc1ccc(NC(=O)CSc2nc3ccccc3c(=O)n2-c2ccccc2C(F)(F)F)c(OC)c1OC` was tested, and the growth was 121% (inactive).
In the case of `COc1ccc(C(=O)/C=C/c2cc(C(=O)c3cc(OC)c(OC)c(OC)c3)ccc2OC)cc1`, the growth is reported as 60.8% (inactive).
`COc1ccc(C(=O)/C=C/c2ccc(/C=C/c3cc(OC)c(OC)c(OC)c3)cc2)cc1` was tested, and the growth was 65.1% (inactive).

What follows are compounds tested on SN12C renal in the same assay as above. Conditions: 10 µM unless noted.
For `COc1ccc(C(=O)c2cc(OC)c(OC)c(OC)c2)cc1/C=C/C(=O)c1ccc(OC)c(OC)c1`, the growth was 42.3% (inactive).
`COc1c(NC[C@H]2OC(O)[C@H](O)[C@@H](O)[C@@H]2O)c(=O)c1=O` (some centres not stated) was tested, and the growth was 101% (inactive).
`COc1cccc(/C=C/c2c(C(=O)O)cccc2[N+](=O)[O-])c1OC` was tested, and the growth was 103% (inactive).
For `COc1ccc(OC)c(C(=O)c2oc3ccc(Br)cc3c2N)c1`, the growth was 39.4% (inactive).
For `Nc1c(C(=O)Nc2ccccc2)sc2nc3c(cc12)CN(Cc1ccccc1)CC3`, the growth was 70.3% (inactive).
For `CN=S(=O)(NC(=O)c1ccc(Cl)cc1Cl)c1ccc(Br)s1` (configuration not stated), the growth was 105% (inactive).
`CC(C)C[C@H](NC(=O)[C@H](Cc1ccccc1)n1ccc(N2CCCCC2)cc1=O)B(O)O` was tested, and the growth was 26.7% (inactive).
`COc1ccc(-c2cn[nH]c2-c2cc(OC)c3c(c2)OCO3)cc1` was tested, and the growth was 34% (inactive).
With `COc1ccccc1CNCCCN1C(=O)c2ccc3c4c(ccc(c24)C1=O)C(=O)N(CCCNCCCCNCCCCN)C3=O` the growth was 6.05% (active).
`Nc1c(C(=O)c2ccc(F)cc2)sc2nc3c(cc12)CCCC3` was tested, and the growth was 82.5% (inactive).
For `COc1cccc(C2CC(=O)Nc3c2c(C)nn3-c2nc3ccccc3[nH]2)c1OC` (configuration not stated), the growth was 75.5% (inactive).
`COc1ccc(NC(=O)CSc2nc3ccc(Cl)cc3c(=O)n2-c2ccccc2C(F)(F)F)c(OC)c1OC` was tested, and the growth was 80.1% (inactive).
In the case of `Cc1cc(C)c(NC(=O)c2sc3nc4c(cc3c2N)CN(Cc2ccccc2)CC4)c(C)c1`, the growth is reported as 23.9% (inactive).
In the case of `CC(C)[C@H](CO)Nc1nc(Nc2ccc(C(=O)NCCNS(=O)(=O)c3cccc4c(N(C)C)cccc34)c(Cl)c2)c2ncn(C(C)C)c2n1`, the growth is reported as 12.1% (inactive).
With `COc1ccc(C(=O)c2cc(OC)c(OC)c(OC)c2)cc1/C=C/C(=O)c1ccc2c(c1)OCO2` the growth was 23.8% (inactive).
With `Cc1ccc(Oc2nc3ccccc3cc2-c2nnc(Cn3c(COc4ccccc4)nc4ccccc43)o2)cc1` the growth was 29.4% (inactive).
In the case of `Nc1c(C(=O)Nc2ccccc2)sc2nc3c(cc12)CCCCC3`, the growth is reported as 45.3% (inactive).
For `CC(C)C[C@H](NC(=O)Cn1ccc(NCc2ccccc2)cc1=O)B(O)O`, the growth was 31.2% (inactive).
For `CC(C)(C)c1ccc(S(=O)(=O)Oc2ccc3c4c(c(=O)oc3c2)CCCCC4)cc1`, the growth was 63.3% (inactive).
With `COc1cc(-c2nc(-c3nc4ccccc4[nH]3)cc3c2[nH]c2ccccc23)cc(OC)c1OC` the growth was 40.4% (inactive).
`O=C(Nc1ccc(OCc2nnc(-c3ccc(Cl)cc3)o2)c(F)c1)Nc1ccc(Cl)c(Cl)c1` was tested, and the growth was 90.9% (inactive).
In the case of `COc1ccc(/C=C/C(=O)c2ccc(B(O)O)cc2)cc1O`, the growth is reported as 86.7% (inactive).
In the case of `COc1ccc(/C=C/C(=O)c2cc(OC)c(OC)c(OC)c2)cc1OCc1cn(Cc2ccc(F)cc2)nn1`, the growth is reported as 29.2% (inactive).
With `CC(C)(C)OC(=O)N[C@@H](Cc1ccccc1)C(=O)N(Cc1ccccc1)C1(C(=O)NCc2ccccc2)CCN(Cc2ccccc2)CC1` the growth was 19.3% (inactive).
`COC(=O)c1cc(-c2cccs2)c(C#N)c(N)c1C#N` was tested, and the growth was 102% (inactive).
`CCN(CC)P(=O)(N(CC)CC)N(CCCSC/C=C(\C)CC/C=C(\C)CCC=C(C)C)CCCN1CCN(C)CC1` was tested, and the growth was 92.9% (inactive).
In the case of `O=C(O)c1cccc([N+](=O)[O-])c1/C=C/c1ccccc1`, the growth is reported as 98.7% (inactive).
For `Cc1ccc(C(=O)c2sc3nc4c(cc3c2N)CCCC4)c(C)c1`, the growth was 44.1% (inactive).
In the case of `COc1cc(/C=C\c2cc(OC)c(OC)c(OC)c2)cc(N/C=C\C(=O)c2c[nH]c3ccccc23)c1OC`, the growth is reported as 70.8% (inactive).
With `COc1cc(C(=O)/C=C/c2cc(C(=O)c3cc(OC)c(OC)c(OC)c3)ccc2OC)ccc1N` the growth was 18.8% (inactive).
`CC(C)C[C@H](NC(=O)[C@@H](Cc1ccccc1)n1ccc(Nc2ccccc2)cc1=O)B(O)O` was tested, and the growth was -25.1% (active).
For `COc1ccc(Cn2c(SC)nc(=O)n(Cc3ccc(Cl)cc3)c2=O)cc1`, the growth was 93.5% (inactive).
For `COc1ccc(Cn2cc(COc3cc(/C=C/C(=O)c4cc(OC)c(OC)c(OC)c4)ccc3OC)nn2)cc1`, the growth was 51% (inactive).
`O=c1oc2cc(OS(=O)(=O)c3ccccc3)c(Cl)cc2c2c1CCCCCC2` was tested, and the growth was 87.2% (inactive).
`COc1ccc(-c2nc(-c3nc4ccc(F)cc4[nH]3)cc3c2[nH]c2ccccc23)cc1` was tested, and the growth was 23.1% (inactive).
With `COc1ccc(C2CC(=O)Nc3c2c(C)nn3-c2nc3ccccc3[nH]2)cc1OC` (configuration not stated) the growth was 89.9% (inactive).
For `COc1ccc(NC(=O)CSc2nc3ccccc3c(=O)n2-c2ccccc2C(F)(F)F)c(OC)c1OC`, the growth was 93% (inactive).
With `COc1ccc(C(=O)/C=C/c2cc(C(=O)c3cc(OC)c(OC)c(OC)c3)ccc2OC)cc1` the growth was 68.8% (inactive).
With `COc1ccc(C(=O)/C=C/c2ccc(/C=C/c3cc(OC)c(OC)c(OC)c3)cc2)cc1` the growth was 56.7% (inactive).
